Laboratory results from ChEMBL document CHEMBL3988442, “University of Dundee, Small-Polar-MMV Screening Library” (2021).

Target: T1, Methionyl-tRNA synthetase, putative (Leishmania donovani (strain BPK282A1)) (UniProt E9BF75)
T1 sequence (whole entry): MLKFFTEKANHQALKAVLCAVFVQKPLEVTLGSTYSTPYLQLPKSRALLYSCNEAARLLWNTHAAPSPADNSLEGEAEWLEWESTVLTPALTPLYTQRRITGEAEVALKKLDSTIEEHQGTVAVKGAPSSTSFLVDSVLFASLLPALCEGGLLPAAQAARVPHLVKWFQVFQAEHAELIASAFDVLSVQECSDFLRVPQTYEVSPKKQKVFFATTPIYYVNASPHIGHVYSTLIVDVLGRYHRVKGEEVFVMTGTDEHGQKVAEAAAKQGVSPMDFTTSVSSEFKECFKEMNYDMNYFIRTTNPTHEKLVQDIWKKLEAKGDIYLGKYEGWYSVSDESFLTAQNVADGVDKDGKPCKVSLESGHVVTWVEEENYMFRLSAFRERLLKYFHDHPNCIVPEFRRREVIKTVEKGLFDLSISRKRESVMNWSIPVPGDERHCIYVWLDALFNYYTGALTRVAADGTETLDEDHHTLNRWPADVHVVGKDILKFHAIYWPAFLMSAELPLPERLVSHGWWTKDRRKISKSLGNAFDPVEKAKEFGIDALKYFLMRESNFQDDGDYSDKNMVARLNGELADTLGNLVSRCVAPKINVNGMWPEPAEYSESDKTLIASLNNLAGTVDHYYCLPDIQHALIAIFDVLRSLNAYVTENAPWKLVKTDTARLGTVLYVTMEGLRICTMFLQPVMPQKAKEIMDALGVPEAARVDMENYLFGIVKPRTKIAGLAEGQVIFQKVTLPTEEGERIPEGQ
Assay: Leishmania donovani Methionine tRNA synthetase (LdMetRS):v7. Dose response assay
Type: functional
Set-up: conc 80 nM, time 150 minutes

SMILES: O=C(CO)N1CCC(F)(F)C2(CCN(c3ccccc3)C2)C1 (stereo not drawn)
- PXC50 (MAX_EFFECT 15.37037037): < 4
- PXC50 (MAX_EFFECT 18.30985915): < 4

SMILES: Cc1sc(C)c(C(F)(F)F)c1CNCCCNc1cc(=O)c2ccccc2[nH]1
- PXC50 (BOTTOM -1.155419978, HILLSLOPE 1.172834864, MAX_EFFECT 100.9302326, TOP 101.3032533): 5.58
- PXC50 (BOTTOM -1.471807315, HILLSLOPE 1.111829353, MAX_EFFECT 101.8648019, TOP 104.5162556): 5.56

SMILES: CS(=O)(=O)N1CCN(c2ccc3ccc(C(=O)NCCN4CCc5ccccc5C4)cn23)CC1
- PXC50 (BOTTOM 9.287524867, HILLSLOPE 2.626114762, MAX_EFFECT 78.976234, TOP 76.44379257): 4.95
- PXC50 (BOTTOM -0.296501823, HILLSLOPE 1.63582329, MAX_EFFECT 73.68421053, TOP 78.31707036): 5.09

SMILES: O=c1nc(NCCCNC2CCOc3c(Cl)cc(Cl)cc32)[nH]c2ccccc12 (stereo not drawn)
- PXC50 (BOTTOM 1.104460677, HILLSLOPE 1.218727258, MAX_EFFECT 102.5925926, TOP 101.9327021): 6.05

SMILES: CN1CCC(CNC(=O)c2ccc3ccc(N4CCN(S(C)(=O)=O)CC4)n3c2)CC1
- PXC50 (BOTTOM 1.275548684, HILLSLOPE 2.230174864, MAX_EFFECT 66.02870813, TOP 65.69793646): 4.77
- PXC50 (BOTTOM -0.677256268, HILLSLOPE 1.919543897, MAX_EFFECT 70.20109689, TOP 75.47637091): 4.69

SMILES: COc1cc2ccc(N3CCN(S(C)(=O)=O)CC3)n2cc1C(=O)NC1CCCC1
- PXC50 (BOTTOM 1.185639049, HILLSLOPE 1.624291099, MAX_EFFECT 57.89473684, TOP 63.90970976): 4.71
- PXC50 (BOTTOM -1.038445777, HILLSLOPE 1.129445656, MAX_EFFECT 51.04166667, TOP 100.0): 4.35

SMILES: CCc1nc(NCCCO)c2cc(CC)sc2n1
- PXC50 (MAX_EFFECT 1.262626263): < 4
- PXC50 (MAX_EFFECT 8.163265306): < 4

SMILES: CCC(=O)N1CCC(c2ncc3c(n2)CCNC3)CC1
- PXC50 (MAX_EFFECT 1.814058957): < 4
- PXC50 (MAX_EFFECT 14.20560748): < 4

SMILES: CN(C)CCNC(=O)c1ccc2ccc(N(C)CC3CC3)n2c1
- PXC50 (MAX_EFFECT 42.17687075): < 4
- PXC50 (MAX_EFFECT 43.73831776): < 4

SMILES: Cc1nc(N2C[C@@H](CN3CCCN(C)CC3)[C@@H](CO)C2)c2ccsc2n1
- PXC50 (MAX_EFFECT 12.53263708): < 4
- PXC50 (MAX_EFFECT 15.40469974): < 4

SMILES: COc1ccccc1NC(=O)Nc1cccc(N)c1
- PXC50 (MAX_EFFECT 17.00934579): < 4

SMILES: Cn1ncc2c(NCCO)nc(Nc3ccc(F)cc3)nc21
- PXC50 (BOTTOM 3.895127381, HILLSLOPE 1.044427324, MAX_EFFECT 67.40740741, TOP 80.2965153): 4.65

SMILES: Cc1sc2nc(-c3cccs3)nc(N3CCNC(=O)C3)c2c1C
- PXC50 (MAX_EFFECT 4.8): < 4
- PXC50 (MAX_EFFECT 8.994708995): < 4

SMILES: CCc1nc(N2CCCC(C(=O)O)C2)c2c3c(sc2n1)CCC3 (stereo not drawn)
- PXC50 (MAX_EFFECT 18.93939394): < 4
- PXC50 (MAX_EFFECT 20.91836735): < 4

SMILES: Cc1nc(N2CCC(N3CCSCC3)CC2)c2ccsc2n1
- PXC50 (MAX_EFFECT 8.29015544): < 4
- PXC50 (MAX_EFFECT 9.042553191): < 4

SMILES: CCc1ccc(CN(C)Cc2nc(N)c3c(C)c(C)sc3n2)cc1
- PXC50 (MAX_EFFECT 28.57142857): < 4
- PXC50 (MAX_EFFECT 30.4): < 4

SMILES: CCc1nc(NCCCC(=O)O)c2c3c(sc2n1)CCC3
- PXC50 (MAX_EFFECT 7.808564232): < 4
- PXC50 (MAX_EFFECT 8.905852417): < 4

SMILES: Cc1nc(NC(C(=O)O)C(C)C)c2c(C)c(C)sc2n1 (stereo not drawn)
- PXC50 (MAX_EFFECT 8.0): < 4
- PXC50 (MAX_EFFECT 9.523809524): < 4

SMILES: CC(C)C[C@@H](COc1cccc(F)c1Oc1ccc(Cl)cc1)N(C)C
- PXC50 (MAX_EFFECT 6.418219462): < 4
- PXC50 (MAX_EFFECT 11.30063966): < 4

SMILES: COc1ccccc1NC(=O)NCC1CCCCC1
- PXC50 (MAX_EFFECT 34.20560748): < 4

SMILES: CCn1c(NC(=O)Nc2ccccc2C)nc2ccccc21
- PXC50 (MAX_EFFECT 7.777777778): < 4

SMILES: COc1cc(NC(=O)c2cccc3cccnc23)c(OC)cc1Cl
- PXC50 (MAX_EFFECT 3.703703704): < 4

SMILES: Fc1ccc(Nc2nc(-c3ccccn3)cs2)cc1
- PXC50 (MAX_EFFECT 22.79069767): < 4
- PXC50 (MAX_EFFECT 23.07692308): < 4

SMILES: CN(CCO)c1nccc(Cl)n1
- PXC50 (MAX_EFFECT 5.046728972): < 4

SMILES: CS(=O)(=O)N1CCN(c2ccc3ccc(C(=O)NC4CCOCC4)cn23)CC1
- PXC50 (BOTTOM 2.519402955, HILLSLOPE 2.221498876, MAX_EFFECT 53.88127854, TOP 54.22998304): 4.8
- PXC50 (BOTTOM -4.408166057, HILLSLOPE 3.645653811, MAX_EFFECT 56.79245283, TOP 54.33837105): 4.78

SMILES: Nc1nc(CSc2ncccn2)nc2sc3c(c12)CCCC3
- PXC50 (MAX_EFFECT 24.53333333): < 4
- PXC50 (MAX_EFFECT 26.98412698): < 4

SMILES: CCOC(=O)N1CCN(c2nc(CCN)nc3sc(C)c(C)c23)CC1
- PXC50 (BOTTOM 0.0282, HILLSLOPE 1.091908383, MAX_EFFECT 72.32375979, TOP 100.0): 4.33
- PXC50 (BOTTOM 1.098813228, HILLSLOPE 1.170601195, MAX_EFFECT 79.37336815, TOP 100.0): 4.4

SMILES: Cc1cc2c(N3CCN(C)CC3)nc(-c3cccnc3)nc2s1
- PXC50 (MAX_EFFECT 6.010928962): < 4
- PXC50 (MAX_EFFECT 7.486631016): < 4

SMILES: Cc1sc2nc(-c3cccnc3)nc(N3CCCC(CO)C3)c2c1C (stereo not drawn)
- PXC50 (BOTTOM 0.693465662, HILLSLOPE 1.473836838, MAX_EFFECT 56.47668394, TOP 100.0): 4.07
- PXC50 (BOTTOM -1.655591932, HILLSLOPE 1.509629481, MAX_EFFECT 54.25531915, TOP 100.0): 4.06

SMILES: O=C(O)C1CCCN1c1nc(C2CC2)cc(C(F)(F)F)n1 (stereo not drawn)
- PXC50 (MAX_EFFECT 5.221932115): < 4
- PXC50 (MAX_EFFECT 7.049608355): < 4

SMILES: Cc1ccc(-c2ncc(CNc3cnccc3CO)s2)o1
- PXC50 (MAX_EFFECT 7.511737089): < 4
- PXC50 (MAX_EFFECT 8.703703704): < 4

SMILES: CN(CCO)c1nccc(Nc2ccc(F)c(F)c2)n1
- PXC50 (MAX_EFFECT 7.663551402): < 4

SMILES: CN(C)C(=O)CNC(=O)c1ccc2ccc(N(C)CC3CC3)n2c1
- PXC50 (MAX_EFFECT 21.76870748): < 4
- PXC50 (MAX_EFFECT 29.90654206): < 4
